Measured values published in ChEMBL document CHEMBL1157539, “Thousands of chemical starting points for antimalarial lead identification” (Nature, 2010).

What follows are compounds tested on Plasmodium falciparum (assay: GSK_TCMDC: Inhibition of Plasmodium falciparum 3D7 in whole red blood cells, using parasite LDH activity as an index of growth. Test compounds present at 2uM).
Type: functional
With Br.CC1(C)NC(N)=NC(=N)N1OCC1CCCCC1 the Inhibition was 94%.
With CC(=O)Nc1ccc([N+](=O)[O-])c2c(Br)cccc12 the Inhibition was 100%.
COc1cc2nc(NCCc3ccccc3)nc(N(C)Cc3ccccc3)c2cc1OC showed an Inhibition of 96%.
In the case of COc1ccc(C=Cc2ccc(-c3c(C)[nH]c(C)c(Cl)c3=O)cc2)cc1OC, the Inhibition is reported as 97%.
In the case of CC(C)(CNC(=O)[C@@H]1CCCN(Cc2ccc(Cl)cc2)C1)c1nc(-c2ccc(Cl)c(O)c2)c(-c2ccncc2)[nH]1.Cl, the Inhibition is reported as 97%.
Work on Cc1nnsc1C(=O)Nc1cccc(-c2cccc(-c3nc4cc(F)ccc4[nH]3)c2)c1 yielded an Inhibition of 100%.
O=C(/C=C/c1ccc(Cl)c(Cl)c1)NCCCCCN1CC[C@H](NC(=O)c2ccc3c(c2)OCO3)C1 was tested, and the Inhibition was 94%.
CCOc1cc(C(=O)NCc2ccc(Cl)c(Cl)c2)ccc1-c1nc2cc(Cl)ccc2[nH]1 was tested, and the Inhibition was 97%.
With CC(CCCC(=O)Nc1ccc(CC(C)NCCc2cccc(Cl)c2)cc1)NCCc1cccc(Cl)c1 (centres undefined) the Inhibition was 100%.
In the case of COc1cccc2c1CCN(CCN1CCC(NC(=O)c3ccc(-c4cccc(Cl)c4Cl)cc3)CC1)C2, the Inhibition is reported as 100%.
Work on O=C(NCC(NCCCNc1cc(=O)c2ccccc2[nH]1)c1cc(Br)cc(Br)c1)C1=CCCC1 (centres undefined) yielded an Inhibition of 96%.
O=C(N[C@@H](Cc1ccccc1)C(=O)NCCN1CCCC1)c1ccc(O)c(-c2ccc(Cl)c(Cl)c2)c1 gave an Inhibition of 95%.
With Cc1c(Cl)cccc1N=C(S)NN=Cc1ccccn1 the Inhibition was 99%.
Compound Cc1ncc(CN2CCC(C(=O)Nc3ccc(-c4nc5ccccc5o4)cc3)CC2)s1 has an Inhibition of 82%.
